Laboratory results reported in PubChem BioAssay.
For part of these data: Potency and affinity values are given separately. Active and inactive are the calls of the source. Unless noted, how the calls were made is not given here.

Key:
[1] = antimalarial activity against Dd2 strain (AID 2302;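 active means growth inhibition above 50% at the single 2 µM test dose, taken to imply half-maximal potency below 2 µM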;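 further: 0% = DMSO untreated growth and 100% = chloroquine plus artemisinin killed control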); conditions: P. falciparum Dd2 in RBCs, LDH growth readout, 72 h; at 2 µM; active compounds read high
[2] = human hepatoma cell viability loss – ATP luminescence, cytotoxicity control for P. falciparum antimalarial project, primary screen (AID 2303;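 active means inhibition above 50%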;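 further: 0% = DMSO wells and 100% = digitonin-killed cells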); conditions: HepG2 viability, 24-48 h, at 10 µM, active compounds read high
[3] = target: L-lactate dehydrogenase (Plasmodium falciparum (isolate CDC / Honduras)) (UniProt Q27743); assay: PfLDH activity inhibition – cell lysate, 3D7 strain, counter-screen for P. falciparum growth inhibition project (AID 2304);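 further: 0% = vehicle and 100% = reference inhibitor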; conditions: P. falciparum 3D7 crude extract, LDH APAD/NBT absorbance; at 2 µM; active compounds read high
[4] = inhibition of 3D7 malaria parasite growth – strain 3D7 (AID 2306);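 further: 0% = DMSO wells and 100% = chloroquine plus artemisinin control wells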; conditions: P. falciparum 3D7 erythrocytic growth, LDH absorbance, 72 h; at 2 µM; active compounds read high
[5] = target: Calcium-dependent protein kinase 1 (Plasmodium falciparum (isolate 3D7)) (UniProt P62344); assay: PfCDPK1 kinase inhibitors, biochemical, TCAMS library (AID 1159585; cut-off not given, nearly all actives have IC50 up to about 0.98 µM;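 further: inhibitors leave more ATP so luminescence rises with inhibition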); conditions: recombinant PfCDPK1, Kinase-Glo ATP depletion luminescence
[6] = target: Plasmodium falciparum protein kinase 6 (PK6, PF3D7_1337100) (UniProt Q8IDW1); assay: PfPK6 kinase inhibitors, biochemical, TCAMS library (AID 1159586); conditions: recombinant PfPK6, Kinase-Glo ATP depletion luminescence
[7] = target: Protein kinase 7 (PK7), Plasmodium falciparum 3D7 (PF3D7_0213400) (UniProt Q7YTF7); assay: inhibition of Plasmodium PK7 catalytic activity – biochemical, TCAMS antimalarial set, Kinase-Glo luminescence (AID 1159587); conditions: recombinant PfPK7, Kinase-Glo ATP depletion luminescence
[8] = target: Calcium-dependent protein kinase 4 (Plasmodium falciparum (isolate 3D7)) (UniProt Q8IBS5); assay: PfCDPK4 kinase inhibitors, biochemical, TCAMS library (AID 1159588; cut-off not given, nearly all actives have IC50 up to about 0.91 µM); conditions: recombinant PfCDPK4, Kinase-Glo ATP depletion luminescence
Calcium-dependent protein kinase 4 (Plasmodium falciparum (isolate 3D7)), sequence (Q8IBS5 whole entry, looked up): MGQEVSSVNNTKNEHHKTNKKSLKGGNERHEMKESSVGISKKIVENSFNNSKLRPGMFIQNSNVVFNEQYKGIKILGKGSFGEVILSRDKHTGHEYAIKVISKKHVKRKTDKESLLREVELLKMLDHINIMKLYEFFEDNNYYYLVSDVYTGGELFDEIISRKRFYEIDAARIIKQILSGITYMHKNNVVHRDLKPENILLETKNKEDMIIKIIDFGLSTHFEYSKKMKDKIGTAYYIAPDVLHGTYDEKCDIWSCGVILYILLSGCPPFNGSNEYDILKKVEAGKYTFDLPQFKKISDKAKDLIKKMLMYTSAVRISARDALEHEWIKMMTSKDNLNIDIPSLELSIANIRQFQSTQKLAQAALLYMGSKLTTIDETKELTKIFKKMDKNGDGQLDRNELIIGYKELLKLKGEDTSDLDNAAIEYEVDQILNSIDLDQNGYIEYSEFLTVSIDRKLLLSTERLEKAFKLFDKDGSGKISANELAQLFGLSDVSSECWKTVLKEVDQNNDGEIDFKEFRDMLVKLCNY

Plasmodium falciparum protein kinase 6 (PK6, PF3D7_1337100), sequence (Q8IDW1 1-305): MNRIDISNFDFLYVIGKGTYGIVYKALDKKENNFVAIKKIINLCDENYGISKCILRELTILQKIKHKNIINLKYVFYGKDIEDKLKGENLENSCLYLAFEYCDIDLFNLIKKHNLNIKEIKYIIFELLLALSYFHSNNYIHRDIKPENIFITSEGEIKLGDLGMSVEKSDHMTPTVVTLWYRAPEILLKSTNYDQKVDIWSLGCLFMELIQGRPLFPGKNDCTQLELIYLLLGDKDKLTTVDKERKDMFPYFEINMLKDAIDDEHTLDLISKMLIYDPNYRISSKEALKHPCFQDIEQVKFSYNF
Protein kinase 7 (PK7), Plasmodium falciparum 3D7 (PF3D7_0213400), sequence (Q7YTF7 1-343): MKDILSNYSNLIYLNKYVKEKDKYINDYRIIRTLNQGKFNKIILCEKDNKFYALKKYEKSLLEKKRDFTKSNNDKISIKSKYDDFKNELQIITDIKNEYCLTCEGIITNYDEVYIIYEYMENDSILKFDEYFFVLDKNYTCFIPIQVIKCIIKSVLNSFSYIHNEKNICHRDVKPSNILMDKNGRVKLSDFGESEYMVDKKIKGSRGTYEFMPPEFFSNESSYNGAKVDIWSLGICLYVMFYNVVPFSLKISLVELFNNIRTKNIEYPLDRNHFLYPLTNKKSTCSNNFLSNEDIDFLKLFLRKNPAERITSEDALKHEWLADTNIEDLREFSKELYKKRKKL
Calcium-dependent protein kinase 1 (Plasmodium falciparum (isolate 3D7)), sequence (P62344 whole entry, looked up): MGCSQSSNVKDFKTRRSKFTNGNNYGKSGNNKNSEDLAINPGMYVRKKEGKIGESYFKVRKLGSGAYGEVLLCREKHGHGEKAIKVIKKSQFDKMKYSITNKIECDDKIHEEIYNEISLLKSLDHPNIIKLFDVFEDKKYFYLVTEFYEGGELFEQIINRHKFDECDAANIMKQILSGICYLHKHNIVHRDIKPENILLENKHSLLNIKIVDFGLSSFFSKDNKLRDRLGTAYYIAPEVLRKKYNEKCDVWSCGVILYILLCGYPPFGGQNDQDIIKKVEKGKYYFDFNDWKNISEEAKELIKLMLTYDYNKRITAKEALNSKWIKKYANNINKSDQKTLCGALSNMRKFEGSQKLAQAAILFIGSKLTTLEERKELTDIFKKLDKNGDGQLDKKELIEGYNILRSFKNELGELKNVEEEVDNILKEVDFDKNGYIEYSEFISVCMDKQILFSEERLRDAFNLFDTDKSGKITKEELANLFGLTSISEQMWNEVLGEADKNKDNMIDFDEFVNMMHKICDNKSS
L-lactate dehydrogenase (Plasmodium falciparum (isolate CDC / Honduras)), sequence (Q27743 whole entry, looked up): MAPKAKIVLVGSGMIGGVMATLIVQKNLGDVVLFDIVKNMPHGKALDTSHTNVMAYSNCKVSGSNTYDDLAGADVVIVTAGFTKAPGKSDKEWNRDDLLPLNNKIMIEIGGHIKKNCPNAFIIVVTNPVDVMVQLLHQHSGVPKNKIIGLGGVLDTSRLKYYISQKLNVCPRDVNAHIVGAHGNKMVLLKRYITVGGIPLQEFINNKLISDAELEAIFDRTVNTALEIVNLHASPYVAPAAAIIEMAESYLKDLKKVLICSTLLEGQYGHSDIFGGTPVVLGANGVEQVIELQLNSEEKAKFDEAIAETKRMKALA

N#CCOc1c(C2CCN(CCCCNC(=O)c3ccc(-c4ccc(C(F)(F)F)cc4)cc3)CC2)ccc2c1CCCC2
inactive: growth inhibition [1] 48% | inhibition [3] 4% | outcome [5] | outcome [6] | outcome [7] | outcome [8]
active: inhibition [2] 59% | growth inhibition [4] 97%

O=C(Nc1cccc(Cl)c1)OC1CCCN2CCCCC12 (stereo not drawn)
active: growth inhibition [4] 85%
inactive: growth inhibition [1] -4% | inhibition [2] 6% | inhibition [3] 1% | outcome [5] | outcome [6] | outcome [7] | outcome [8]

COc1ccc(C2C(C(=O)OC3CCCC3)=C(C)NC3=C2C(=O)CCC3)cc1Br (stereo not drawn)
inactive: inhibition [2] -2% | inhibition [3] 5% | outcome [5] | outcome [6] | outcome [7] | outcome [8]
active: growth inhibition [1] 77% | growth inhibition [4] 94%

CC(C)c1ccc(-c2noc(SCC(=O)N(C)c3ccc(F)cc3)n2)cc1
inactive: inhibition [2] 7% | inhibition [3] 3% | outcome [5] | outcome [6] | outcome [7] | outcome [8]
active: growth inhibition [1] 77% | growth inhibition [4] 84%

O=C(Nc1ccc(S(=O)(=O)NCCCN2CCOCC2)cc1)c1cc(-c2ccccc2)n[nH]1
active: growth inhibition [4] 82%
inactive: growth inhibition [1] 29% | inhibition [2] 16% | inhibition [3] 1% | outcome [5] | outcome [6] | outcome [7] | outcome [8]

Clc1cccc(C=NNc2ccnc3ccccc23)c1
inactive: growth inhibition [1] 44% | inhibition [2] 5% | inhibition [3] 4% | outcome [5] | outcome [6] | outcome [7] | outcome [8]
active: growth inhibition [4] 102%

O=C(/C=C/c1ccc(Cl)c(Cl)c1)N1CCC(CCCN2CCC(c3c[nH]c4ccccc34)CC2)CC1
active: growth inhibition [4] 101%
inactive: growth inhibition [1] 45% | inhibition [2] 44% | inhibition [3] -1% | outcome [5] | outcome [6] | outcome [7] | outcome [8]

O=C(NCC(CCCN1CCC(c2c[nH]c3ccccc23)CC1)c1ccccc1)Nc1ccc(Cl)c(Cl)c1 (stereo not drawn)
inactive: inhibition [2] 38% | inhibition [3] 1% | outcome [5] | outcome [6] | outcome [7] | outcome [8]
active: growth inhibition [1] 64% | growth inhibition [4] 101%

O=C(NC(=S)NCc1ccncc1)c1ccccc1
inactive: growth inhibition [1] -3% | inhibition [2] -7% | inhibition [3] 1% | outcome [5] | outcome [6] | outcome [7] | outcome [8]
active: growth inhibition [4] 94%

COc1cccc(-c2cccc(NC(=O)C3CCN(Cc4ccc(O)cc4)CC3)c2)c1
inactive: inhibition [2] 9% | inhibition [3] 0% | outcome [5] | outcome [6] | outcome [7] | outcome [8]
active: growth inhibition [1] 97% | growth inhibition [4] 97%

COc1c(C2CCN(CCCCNC(=O)c3cc(-c4ccc(Cl)cc4)oc3C)CC2)ccc2c1CCCC2
active: inhibition [2] 93% | growth inhibition [4] 97%
inactive: growth inhibition [1] 27% | inhibition [3] 2% | outcome [5] | outcome [6] | outcome [7] | outcome [8]

Cc1ccc(CN2CCCN(Cc3cccc(NC(=O)c4cc5ccccc5s4)c3)CC2)cc1C
inactive: growth inhibition [1] 33% | inhibition [2] 44% | inhibition [3] -3% | outcome [5] | outcome [6] | outcome [7] | outcome [8]
active: growth inhibition [4] 92%

COc1ccc2nccc([C@@H](O)CN3CCC(NCCOc4c(C)cccc4F)CC3)c2c1
inactive: inhibition [2] 4% | inhibition [3] -5% | outcome [5] | outcome [6] | outcome [7] | outcome [8]
active: growth inhibition [1] 95% | growth inhibition [4] 100%

COc1ccc2c(c1)CC1CN(CCCCNC(=O)c3ccc(NC(=O)c4cc(Cl)cc(Cl)c4)cc3)CCN1C2 (stereo not drawn)
active: growth inhibition [1] 57% | growth inhibition [4] 101%
inactive: inhibition [2] 7% | inhibition [3] 1% | outcome [5] | outcome [6] | outcome [7] | outcome [8]

CCNc1cc(C(=O)N[C@@H](Cc2ccccc2)[C@H](O)CNC2CCC(C)(C)CC2)cc(N2CCCCS2(=O)=O)c1
inactive: inhibition [2] 1% | inhibition [3] 3% | outcome [5] | outcome [6] | outcome [7] | outcome [8]
active: growth inhibition [1] 71% | growth inhibition [4] 98%

O=C(NC1CCN(CCN2CCC(c3ccccc3C(F)(F)F)CC2)CC1)c1ccc(-c2ccc(Cl)cc2)cc1
active: growth inhibition [1] 68% | growth inhibition [4] 101%
inactive: inhibition [2] 39% | inhibition [3] 4% | outcome [5] | outcome [6] | outcome [7] | outcome [8]

O=C(Nc1ccc(F)cc1)NC1CCN(CCCCCNC(=O)[C@@H]2C[C@H]2c2ccc(Cl)c(Cl)c2)CC1
inactive: growth inhibition [1] 20% | inhibition [2] 46% | inhibition [3] -2% | outcome [5] | outcome [6] | outcome [7] | outcome [8]
active: growth inhibition [4] 101%

O=C(NC1CCCCC1)C(c1cccs1)N(CCc1ccccc1)C(=O)c1ccco1 (stereo not drawn)
active: growth inhibition [1] 63% | growth inhibition [4] 92%
inactive: inhibition [2] -10% | inhibition [3] -1% | outcome [5] | outcome [6] | outcome [7] | outcome [8]

CNc1c2c(nc3ccc(NC(=O)CCCCCCc4ccccc4)cc13)CCCC2
active: growth inhibition [1] 82% | growth inhibition [4] 100%
inactive: inhibition [2] 0% | inhibition [3] 0% | outcome [5] | outcome [6] | outcome [7] | outcome [8]

NC1=NC(c2ccccc2)N(c2ccc(Cl)c(Cl)c2)C(N)=N1 (stereo not drawn)
inactive: growth inhibition [1] 0% | inhibition [2] 13% | inhibition [3] -2% | outcome [5] | outcome [6] | outcome [7] | outcome [8]
active: growth inhibition [4] 94%

Cc1cc2ccccc2n1CC(=O)N1CC(C(=O)N2CCCCC2)Oc2ccccc21 (stereo not drawn)
active: growth inhibition [1] 77% | growth inhibition [4] 99%
inactive: inhibition [2] -1% | inhibition [3] 2% | outcome [5] | outcome [6] | outcome [7] | outcome [8]

COc1cc2nc(NCCC(C)C)n3nc(-c4ccccc4)nc3c2cc1OC
inactive: inhibition [2] -7% | inhibition [3] 4% | outcome [5] | outcome [6] | outcome [7] | outcome [8]
active: growth inhibition [1] 97% | growth inhibition [4] 94%

O=C(Nc1ccc(CC(=O)N2CCc3cc(Cl)c(N4CCN(C/C=C/c5ccccc5)CC4)cc32)cc1)Nc1cccc([N+](=O)[O-])c1
active: growth inhibition [4] 95%
inactive: growth inhibition [1] 27% | inhibition [2] -8% | inhibition [3] -5% | outcome [5] | outcome [6] | outcome [7] | outcome [8]

CCOC(=O)c1cc(Cl)ccc1OCCCON1C(N)=NC(N)=NC1(C)C
inactive: inhibition [3] 3% | outcome [5] | outcome [6] | outcome [7] | outcome [8]
active: growth inhibition [1] 95% | inhibition [2] 69% | growth inhibition [4] 94%

O=C(/C=C/c1ccc(Cl)cc1)NCCCCCN1CCCC(C(=O)Nc2cccc(Cl)c2)C1 (stereo not drawn)
inactive: growth inhibition [1] 4% | inhibition [2] 21% | inhibition [3] 0% | outcome [5] | outcome [6] | outcome [7] | outcome [8]
active: growth inhibition [4] 96%

Cc1cccc2[nH]c(-c3cccc(-c4ccc(NC(=O)N[C@@H]5C[C@H]5c5ccccc5)cc4)c3)nc12
inactive: growth inhibition [1] 49% | inhibition [2] 25% | inhibition [3] 6% | outcome [5] | outcome [6] | outcome [7] | outcome [8]
active: growth inhibition [4] 98%

c1ccc(Oc2ccc(Nc3ccnc(Nc4cccc(CNCCCN5CCOCC5)c4)n3)cc2)cc1
active: growth inhibition [1] 50% | growth inhibition [4] 100%
inactive: inhibition [2] -1% | inhibition [3] -1% | outcome [5] | outcome [6] | outcome [7] | outcome [8]

CN(C1CCC(NC(=O)/C=C/c2ccccc2)CC1)C1CC2(CCN(C(=O)OC(C)(C)C)CC2)c2ccccc21 (stereo not drawn)
active: growth inhibition [1] 95% | growth inhibition [4] 95%
inactive: inhibition [2] 16% | inhibition [3] 5% | outcome [5] | outcome [6] | outcome [7] | outcome [8]

COc1ccc(-c2cnc(NCc3ccccc3)nc2)cc1CNC1CCN(C)CC1
inactive: inhibition [2] 19% | inhibition [3] 1% | outcome [5] | outcome [6] | outcome [7] | outcome [8]
active: growth inhibition [1] 64% | growth inhibition [4] 96%

CN1CCN(c2ccc(-c3cc(-c4ccncc4)c(-c4ccc(Cl)c(O)c4)o3)cc2)CC1
active: growth inhibition [1] 98% | growth inhibition [4] 101%
inactive: inhibition [2] -13% | inhibition [3] -4% | outcome [5] | outcome [6] | outcome [7] | outcome [8]

CCCNC(=O)C1CCN(C(c2ccccc2)c2ccc(Cl)c(Cl)c2)CC1 (stereo not drawn)
inactive: inhibition [2] 15% | inhibition [3] 1% | outcome [5] | outcome [6] | outcome [7] | outcome [8]
active: growth inhibition [1] 90% | growth inhibition [4] 90%

COc1ccccc1CN1CCC(NC(=O)c2ccc(-c3ccc(N(C)C)cc3)s2)CC1
active: growth inhibition [4] 90%
inactive: growth inhibition [1] 38% | inhibition [2] 29% | inhibition [3] -2% | outcome [5] | outcome [6] | outcome [7] | outcome [8]

COC(=O)c1ccc(NC(=O)c2ccc(CCN3CCC(c4nc(COCC(F)(F)F)c(-c5ccc(F)cc5)o4)CC3)cc2)cc1
active: growth inhibition [4] 89%
inactive: growth inhibition [1] 37% | inhibition [2] 22% | inhibition [3] -5% | outcome [5] | outcome [6] | outcome [7] | outcome [8]

O=C(c1cc(-c2cccs2)[nH]n1)N1CCN(S(=O)(=O)c2ccc(Cl)cc2)CC1
inactive: inhibition [2] -1% | inhibition [3] 3% | outcome [5] | outcome [6] | outcome [7] | outcome [8]
active: growth inhibition [1] 95% | growth inhibition [4] 96%

CCOc1ccc2nc(-c3ccccc3)cc(NN=Cc3ccncc3)c2c1
inactive: inhibition [2] 19% | inhibition [3] 0% | outcome [5] | outcome [6] | outcome [7] | outcome [8]
active: growth inhibition [1] 101% | growth inhibition [4] 102%

O=C(C=Cc1cc([N+](=O)[O-])ccc1Cl)N1CCC(CCN2CCC(c3c[nH]c4ccccc34)CC2)CC1
inactive: growth inhibition [1] 26% | inhibition [2] 25% | inhibition [3] -2% | outcome [5] | outcome [6] | outcome [7] | outcome [8]
active: growth inhibition [4] 92%
